Compound activity (PubChem BioAssay)
The list is not random: actives were taken first. Their share in the collection is about 4.2%.
tim23-1 inh: tim23-1 yeast growth inhibition | S. cerevisiae tim23-1 growth, BacTiter-Glo luminescence, 24 h | inhibition, % at 20 µM | 330,000 tested, 1.3% active | AID 463212;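 active = growth inhibition of the mutant yeast at or above 50%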;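 also: temperature-sensitive mutant grown at 25 °C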
NALP1 yeast inh: inhibitors of NALP1 inflammasome in yeast; 280,000 tested, 0.61% active; inhibition, % at 10 µM; S. cerevisiae NALP1/ASC/caspase-1 growth, X-gal OD620, 72 h; AID 2071; in the data active = inhibition mostly above about 24%, no sharp cut-off; inactive = mostly below about 32%
tim10-1 inh: growth inhibitors of tim10-1 mutant yeast. S. cerevisiae tim10-1 ts strain growth, BacTiter-Glo, 24 h. inhibition, % at 20 µM. 330,000 tested, 2.2% active. AID 463190;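 active = inhibition of at least 40%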;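 also: mutant grown at 25 °C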
NLRP3 yeast inh: inhibitors of NALP3 inflammasome in yeast; Yeast reconstituted NLRP3/ASC/caspase-1, beta-gal luminescence, 24 h; inhibition, % at 10 µM; 330,000 tested, 0.39% active; AID 2825;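 active = inhibition of 50% or more; inactive = inhibition below 50%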
TIM10 inh: inhibits growth of TIM10 yeast strain. S. cerevisiae TIM10 strain growth, BacTiter-Glo luminescence, 24 h. inhibition, % at 10 µM. 330,000 tested, 1.4% active. AID 463195;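 active = inhibition of 40% or more at the single tested concentration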;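 also: wild-type TIM10 isogenic control strain grown at permissive 25 °C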
V-ATPase pH: regulators of yeast V-ATPase proton transport. S. cerevisiae, pHLuorin cytosolic pH fluorescence. 350,000 tested, 0.37% active. response, % at 10 µM; in the data active = response mostly above about 7.3%, no sharp cut-off; inactive = mostly below about 5.4%; also: actives read high
tim10-1 conf: confirmation of tim10-1 mutant yeast growth inhibitors; shares compounds with tim10-1 inh; 7,400 tested, 56% active; inhibition, % at 20 µM; AID 463213; S. cerevisiae tim10-1 ts strain growth, BacTiter-Glo, 24 h;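 active = inhibition of yeast growth at or above a set limit in either of two repeat tests at 20 µM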;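 also: tim10-1 mutant grown at permissive 25 °C to find synthetic lethal compounds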
tim10 confirm: confirmation of TIM10 yeast growth inhibitors. shares compounds with TIM10 inh. S. cerevisiae tim10 strain growth, BacTiter-Glo luminescence, 24 h. inhibition, % at 10 µM. 4,600 tested, 63% active. AID 463215;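 active = inhibition of yeast growth at or above a set limit in either of two replicates at 10 µM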; also: this counterscreen used the strain with wild-type TIM10
tim23-1 confirm: tim23-1 yeast growth inhibition, confirmed. inhibition, % at 20 µM. 4,400 tested, 83% active. S. cerevisiae tim23-1 growth, BacTiter-Glo luminescence, 24 h. shares compounds with tim23-1 inh;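 active = inhibition above about 39% in either of two replicate wells at 20 µM, limit read from the data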;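 also: temperature-sensitive tim23-1 mutant grown at 25 °C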
Each line names hits and unclear results; the compound was inactive in the other large screens (follow-up assays come after a bar, where shown).

CCN1/C(=C/C(C)=C/c2sc3ccccc3[n+]2CC)Sc2ccccc21	tim23-1 inh 82.3, tim10-1 inh 80.2, TIM10 inh 78.9 | tim10-1 conf 75.5 | tim10 confirm 88.0 | tim23-1 confirm 81.5
COc1ccc(/C=C/C(=O)c2ccc([N+](=O)[O-])o2)cc1	tim23-1 inh 79, tim10-1 inh 45, TIM10 inh 70 (no result: NALP1 yeast inh) | tim10-1 conf inactive | tim10 confirm 79 | tim23-1 confirm inactive
O=C(COc1ccc(Cl)cc1Cl)Nc1ccccn1	tim23-1 inh 58, tim10-1 inh 47 | tim10-1 conf 49 | tim23-1 confirm 47
Cc1ccc(C(=O)NC(=S)N(C)C2CCCCC2)cc1Br	none
Cc1ccc(-c2nc(N/N=C/c3ccncc3)c3ccccc3n2)cc1	tim23-1 inh 76, tim10-1 inh 74, TIM10 inh 60 | tim10-1 conf 69 | tim10 confirm 60 | tim23-1 confirm 81
N=c1n(CCN2CCCCC2)c2ccccc2n1CC(=O)c1cccs1	none
O=C(N/N=C/c1coc2ccc(Cl)cc2c1=O)c1ccc(O)cc1	tim23-1 inh 84, tim10-1 inh 49 | tim10-1 conf inactive | tim23-1 confirm 49
COc1ccc(CN2C(=O)[C@H]3Cc4c([nH]c5ccccc45)C(C)(C)N3C2=O)cc1	tim23-1 inh 51.5, tim10-1 inh 48.5, TIM10 inh 41.3 (no result: NALP1 yeast inh) | tim10-1 conf 39.3 | tim10 confirm 36.5 | tim23-1 confirm 46.9
O=C(Cc1c(F)cccc1Cl)Nc1nc2ccccc2s1	tim23-1 inh 55, tim10-1 inh 43, TIM10 inh 48 | tim10-1 conf 30 | tim10 confirm 34 | tim23-1 confirm 63
Cc1ccc(NC(=O)CCC(=O)N2CCOCC2)nc1	none (no result: NALP1 yeast inh)
COc1ccc(C(=O)N/N=C\c2coc3ccc(Cl)cc3c2=O)cc1	tim23-1 inh 84, tim10-1 inh 44 | tim10-1 conf inactive | tim23-1 confirm 75
S=c1sc2c(N3CCN(Cc4ccccc4)CC3)ncnc2n1-c1ccccc1	none
O=C(CCNC(=O)c1ccc(Br)cc1)Nc1nccs1	none
N#C/C(=C\c1ccncc1)c1nc2ccccc2o1	tim23-1 inh 72, tim10-1 inh 56, TIM10 inh 42 | tim10-1 conf 43 | tim10 confirm 34 | tim23-1 confirm 61
Cc1ccc(OCC(=O)N(C)CC(=O)N(CC(C)C)c2c(N)n(CC(C)C)c(=O)[nH]c2=O)c(C)c1	none (no result: NALP1 yeast inh)
CNC(=O)Nc1cccc(C(F)(F)F)c1	none
CCN1/C(=C/c2ccc3cc(C)ccc3[n+]2CC)Sc2ccc3sccc3c21	tim23-1 inh 60, tim10-1 inh 46, TIM10 inh 68 (no result: NALP1 yeast inh) | tim10-1 conf 45 | tim10 confirm 74 | tim23-1 confirm 69
Cc1ccc(OCCn2c3ccccc3n3nc(C)c(=O)nc23)cc1	none
COCc1ccc(-c2c(-c3ccc(OC)cc3)oc(=O)c3cc(OC)c(OC)cc23)cc1	none (no result: NALP1 yeast inh)
CCCc1n[nH]c(=O)[nH]1	none
O=[N+]([O-])c1c(Nc2ccccn2)cc(Cl)c2nonc12	tim23-1 inh 94.3, tim10-1 inh 94.3, TIM10 inh 95.3, V-ATPase pH 33.0 (no result: NALP1 yeast inh) | tim10-1 conf 94.1 | tim10 confirm 99.5 | tim23-1 confirm 96.3
Cn1cc([N+](=O)[O-])c(C(=O)Nc2cc(Oc3ccccc3)cc([N+](=O)[O-])c2)n1	none (no result: tim23-1 inh, tim10-1 inh, NLRP3 yeast inh, TIM10 inh)
COC(=O)Cn1cc(C(=O)C(F)(F)F)c2ccccc21	none
Oc1c(Br)cc(Br)cc1C=Nc1ccc2[nH]ncc2c1	tim23-1 inh 86.2, tim10-1 inh 46.5 (no result: NALP1 yeast inh) | tim10-1 conf 55.9 | tim23-1 confirm 79.5
CCCc1ccc(C#N)c(SC2CC(=O)N(c3ccc(OC)cc3)C2=O)n1 (centres undefined)	none
O=C(/C=C/NCC(=O)c1ccccc1)c1ccc(Br)cc1	none
O=C(CSc1ccc(Cl)cc1)NC1=NN(c2ccccc2)C(=O)C1	tim23-1 inh 63, tim10-1 inh 48 | tim10-1 conf inactive | tim23-1 confirm inactive
N#CC(c1ccc(Cl)cc1)c1ccc2c(C(F)(F)F)cc(C(F)(F)F)nc2n1 (centres undefined)	tim23-1 inh 62, tim10-1 inh 71, TIM10 inh 64 | tim10-1 conf 49 | tim10 confirm 54 | tim23-1 confirm 60
N/C(=N\OC(=O)c1cccc(F)c1)c1cccc([N+](=O)[O-])c1	none
CCCCN(C(=O)c1oc2ccc(OCC)cc2c1C)c1c(N)n(CC(C)C)c(=O)[nH]c1=O	none (no result: NALP1 yeast inh)
CCOc1ccc2nc(NC(=O)C3(C)CC3(Br)Br)sc2c1 (centres undefined)	tim23-1 inh 74, tim10-1 inh 50 (no result: NALP1 yeast inh) | tim10-1 conf 40 | tim23-1 confirm 38
N#C/C(=C\c1ccc(Cl)cc1)c1nc2ccccc2o1	tim23-1 inh 76, tim10-1 inh 51 | tim10-1 conf 49 | tim23-1 confirm 75
CCn1c(/C=C2\C(=O)N(C)c3ccccc32)nc2ccccc2c1=O	tim23-1 inh 51.6, tim10-1 inh 45.5, TIM10 inh 43.4 | tim10-1 conf 39.0 | tim10 confirm inactive | tim23-1 confirm 52.4
CCOC(=O)C1(Cc2ccc(Cl)cc2)CCN(C(=O)c2cscn2)CC1	none
Cc1ccccc1C(=O)N1CCC(C(=O)Nc2ccc(C(C)C)cc2)CC1	none
CCOc1ccc(S(=O)(=O)N2CCN(C(=O)c3cc(S(=O)(=O)N4CCOCC4)ccc3C)CC2)cc1	none (no result: NALP1 yeast inh)
COc1cccc(OC)c1C(=O)NCCc1ccccc1	none (no result: NALP1 yeast inh)
CC1CC(C)(C)N2C(=O)C(=C(C#N)C#N)c3cccc1c32 (centres undefined)	tim23-1 inh 70, tim10-1 inh 71, TIM10 inh 54 (no result: NALP1 yeast inh) | tim10-1 conf 68 | tim10 confirm 43 | tim23-1 confirm 82
N/C(=N/OC(=O)c1cccc([N+](=O)[O-])c1)c1cccc([N+](=O)[O-])c1	none
COc1cccc(CN2CC(C(=O)NC3(c4ccccc4)CC3)CCC2=O)c1 (centres undefined)	none
Cc1cccc(OCCN2CSC(=S)N(C)C2)c1	tim23-1 inh 59, tim10-1 inh 42 | tim10-1 conf inactive | tim23-1 confirm 76
Cc1nc2ccccn2c1C(=O)N/N=C/c1cc(C)n(-c2ccc(Br)cc2)c1C	tim23-1 inh 59.9, tim10-1 inh 43.9 | tim10-1 conf inactive | tim23-1 confirm 41.2
CC(C)(C)c1ccc(C(=O)Oc2ccccc2CCC(=O)O)cc1	none
